The experiment is described as follows: S6 kinase pathway phospho-S6 level changes – cell-based, A549, cytoblot, luminescence, serum-stimulated, primary screen (AID 1158).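 Also: serum-stimulated A549 lung adenocarcinoma cells; signal is phosphorylated S6 detected by cytoblot immunostaining with HRP secondary.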 The settings on record: 5 h, higher = more signal.
In turn, `COCCCNC(=O)[C@@]1(Sc2ccc(C)cc2)CC(=O)N(Cc2ccccc2)[C@@H]1c1ccc(CO)cc1I` came in with a z-score of 0.505.

`COC(=O)[C@H](C)NC(=O)CCC1CC(OC(=O)NCCc2ccc(F)cc2)CC2(CCCC(COC(=O)NCC(c3ccccc3)c3ccccc3)O2)O1` (stereo partly specified) came in with a z-score of 0.71.

As to `COc1ccccc1CN1C(=O)c2ccccc2[C@@H](C(=O)NCC(F)(F)F)[C@@H]1c1ccc(CO)cc1`, the z-score was -0.189.

`Cc1cc2c(c(=O)o1)[C@H](O)[C@H]1O[C@H]1C2=O` showed a z-score of -0.573.

`CCN(CC)c1ccc(N2CC=CC34O[C@@H]5/C=C\CCC(C)OC(=O)C5[C@H]3C(=O)N(CCCO)[C@@H]4C2=O)cc1` (stereo partly specified) showed a z-score of -0.473.

Compound `O=C1O[C@@H](c2ccccc2)[C@@H](c2ccccc2)N2[C@@H](c3ccccc3OCCO)[C@]3(C(=O)Nc4ccc(C#CCCO)cc43)[C@@H](C(=O)O)[C@H]12` showed a z-score of 1.47.

The compound `COc1ccc([Si](C)(C)[C@@H]2[C@@H](CC(=O)N3CCC[C@H]3CO)O[C@]3(C(=O)N(Cc4cccc(N5CCC5=O)c4)c4ccccc43)[C@H]2C)cc1` yielded a z-score of -0.0355.

Regarding `CC(C)(C)N1CC=CC23O[C@@H]4C=CCCOC(=O)C4[C@H]2C(=O)N(CCCCCO)[C@@H]3C1=O` (stereo partly specified), the z-score was -0.186.

With `COc1cccc([C@@H]2Oc3ccc(Br)cc3C(=O)[C@H]2O)c1`, the z-score is -0.256.

Compound `CO[C@H]1COC(=O)[C@@H]2CCCN2C(=O)CC=C[C@@H](C)[C@H](OC)COC(=O)CC=C[C@@H]1C` gave a z-score of 2.35.

As for `CC(CCN1CCc2nc(-c3ccccc3)c(-c3ccccc3)cc2C1)=NO[C@H](C)c1cn([C@@H]2COC[C@H]2O)nn1`, the z-score was 0.387.

For the origin of these results see PubChem BioAssay.
